Experimental data taken from PubChem BioAssay.
Activity calls are given as the source filed them.

What was measured:
Albumin (Bos taurus) = Albumin (Bos taurus) (UniProt P02769); assay: bovine serum albumin binders on microarray, profiling panel, artefact control for SMM control protein annotation, biochemical, small-molecule microarray, Alexa647 label, 635/667 nm fluorescence (AID 1118); conditions: BSA-A647 binding, fluorescence 635 nm, higher = more signal;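 also: score merges 667 nm emission intensity and signal-to-noise per printed compound spot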
Albumin (Bos taurus), sequence (P02769 whole entry, looked up): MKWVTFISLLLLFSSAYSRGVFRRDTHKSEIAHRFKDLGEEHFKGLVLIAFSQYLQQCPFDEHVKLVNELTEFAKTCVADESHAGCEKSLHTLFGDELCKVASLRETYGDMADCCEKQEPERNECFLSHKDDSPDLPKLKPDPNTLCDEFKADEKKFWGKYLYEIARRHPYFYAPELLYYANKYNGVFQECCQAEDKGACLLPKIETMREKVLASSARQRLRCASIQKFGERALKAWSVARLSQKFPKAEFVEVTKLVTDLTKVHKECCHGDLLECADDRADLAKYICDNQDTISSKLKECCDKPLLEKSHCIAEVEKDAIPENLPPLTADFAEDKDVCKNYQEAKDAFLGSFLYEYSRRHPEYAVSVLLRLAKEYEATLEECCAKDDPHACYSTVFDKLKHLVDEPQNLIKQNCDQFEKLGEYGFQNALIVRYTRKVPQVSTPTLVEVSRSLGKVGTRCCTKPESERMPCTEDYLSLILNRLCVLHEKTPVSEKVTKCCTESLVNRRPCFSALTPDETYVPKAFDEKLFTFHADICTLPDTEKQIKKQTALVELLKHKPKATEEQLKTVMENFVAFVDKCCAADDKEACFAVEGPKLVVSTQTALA

[1] = small-molecule microarray binders of probe aXIP, primary screen, biochemical, NeuroSMM set, 635/667 nm fluorescence (AID 1119); conditions: higher = more signal, called active from +8 up or from −8 down;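 also: probe is the protein aXip251-270 applied at 1 µg/mL to compound-printed slides; binding of probe to printed compounds measured as 667 nm fluorescence plus signal to noise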
[2] = small-molecule binders of probe aNOTCH3, primary screen, biochemical, small-molecule microarray, 635/667 nm fluorescence (AID 1120); conditions: higher = more signal;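 also: probe is a biotin-tagged antibody raised against NOTCH3 rather than NOTCH3 protein; score merges spot fluorescence near 667 nm with spot signal to noise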
[3] = small-molecule binders of probe aNOTCH2, primary screen, biochemical, small-molecule microarray, 635/667 nm fluorescence (AID 1121); conditions: higher = more signal;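 also: score merges feature fluorescence read at 667 nm with its signal to noise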
[4] = molecular target: Carbonic anhydrase 2 (Homo sapiens) (UniProt P00918); assay: CAII small-molecule binders, profiling panel, biochemical, small-molecule microarray, Alexa647-labelled CAII (AID 1122); conditions: CAII-A647 binding fluorescence, higher = more signal
[5] = COS7 lysate on small-molecule microarray, probe aHis, 635 nm (AID 1123); conditions: COS7 cell lysate, fluorescence, higher = more signal;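 also: z-score combines 667nm fluorescence intensity with signal-to-noise per printed compound spot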
[6] = compound binding in COS7 lysate, probe aLAP1, primary screen, cell lysate, small-molecule microarray (AID 1124); conditions: probe aLAP1, fluorescence, higher = more signal;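 also: lysate comes from COS7 cells expressing LAP1 and is applied at 0.3 µg/mL; score merges spot fluorescence near 667 nm with signal-to-noise over triplicate slides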
Sam68 (KHDRBS1) = assay: Sam68 small-molecule binders, primary screen, biochemical, small-molecule microarray, 635 nm fluorescence (AID 1125); conditions: small-molecule microarray binding, higher = more signal;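 also: score merges 667 nm channel intensity with signal to noise over triplicate slides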
[7] = system: Chordin-like protein 2 (CHRDL2); assay: CHRDL2 small-molecule binders, primary screen, biochemical, small-molecule microarray, 635 nm fluorescence (AID 1126); conditions: small-molecule microarray binding, fluorescence 635 nm; higher = more signal;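 also: printed compound slides probed with Chrdl2 protein at 4 µg/mL for 1 h at 4 C; score merges 667 nm emission intensity with signal to noise over three replicate slides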
[8] = molecular target: Concanavalin-A (Canavalia ensiformis) (UniProt P02866); assay: ConA small-molecule binders, primary screen, artefact control for SMM control protein annotation, biochemical, small-molecule microarray, Alexa647 label, 635 nm (AID 1127); conditions: ConA-A647 binding fluorescence, higher = more signal;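 also: z combines 667 nm emission intensity with signal-to-noise across three replicate slides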
Concanavalin-A (Canavalia ensiformis), sequence (P02866 whole entry, looked up): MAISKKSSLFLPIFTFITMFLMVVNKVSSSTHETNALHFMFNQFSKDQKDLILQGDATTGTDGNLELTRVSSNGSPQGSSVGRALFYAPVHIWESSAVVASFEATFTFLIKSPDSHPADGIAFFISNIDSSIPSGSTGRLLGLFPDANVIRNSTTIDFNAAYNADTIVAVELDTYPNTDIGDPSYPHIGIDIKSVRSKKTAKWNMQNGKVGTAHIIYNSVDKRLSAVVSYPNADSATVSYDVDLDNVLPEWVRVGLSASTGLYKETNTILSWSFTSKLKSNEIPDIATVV

[9] = anti-His antibody binders, primary screen, artefact control for SMM control protein annotation, biochemical, small-molecule microarray, 635 nm fluorescence (AID 1128); conditions: anti-His Alexa647 antibody binding, higher = more signal;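 also: score merges feature fluorescence with signal-to-noise for each printed compound spot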
[10] = system: Human papillomavirus type 1a E7 protein (residues 1-88); assay: HPV1a E7 small-molecule binders, primary screen, biochemical, small-molecule microarray, residues 1-88, 635 nm (AID 1129); conditions: small-molecule microarray binding, fluorescence 635 nm; higher = more signal
[11] = molecular target: Focal adhesion kinase 1 (Homo sapiens) (UniProt Q05397); assay: small-molecule microarray binders of FAK, primary screen, biochemical, 635/667 nm fluorescence, BSA, DTT (AID 1130); conditions: PTK2 binding, 635 nm fluorescence, higher = more signal;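 also: composite of spot emission at 667 nm and signal to noise over triplicate slides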
Focal adhesion kinase 1 (Homo sapiens), sequence (Q05397 whole entry, looked up): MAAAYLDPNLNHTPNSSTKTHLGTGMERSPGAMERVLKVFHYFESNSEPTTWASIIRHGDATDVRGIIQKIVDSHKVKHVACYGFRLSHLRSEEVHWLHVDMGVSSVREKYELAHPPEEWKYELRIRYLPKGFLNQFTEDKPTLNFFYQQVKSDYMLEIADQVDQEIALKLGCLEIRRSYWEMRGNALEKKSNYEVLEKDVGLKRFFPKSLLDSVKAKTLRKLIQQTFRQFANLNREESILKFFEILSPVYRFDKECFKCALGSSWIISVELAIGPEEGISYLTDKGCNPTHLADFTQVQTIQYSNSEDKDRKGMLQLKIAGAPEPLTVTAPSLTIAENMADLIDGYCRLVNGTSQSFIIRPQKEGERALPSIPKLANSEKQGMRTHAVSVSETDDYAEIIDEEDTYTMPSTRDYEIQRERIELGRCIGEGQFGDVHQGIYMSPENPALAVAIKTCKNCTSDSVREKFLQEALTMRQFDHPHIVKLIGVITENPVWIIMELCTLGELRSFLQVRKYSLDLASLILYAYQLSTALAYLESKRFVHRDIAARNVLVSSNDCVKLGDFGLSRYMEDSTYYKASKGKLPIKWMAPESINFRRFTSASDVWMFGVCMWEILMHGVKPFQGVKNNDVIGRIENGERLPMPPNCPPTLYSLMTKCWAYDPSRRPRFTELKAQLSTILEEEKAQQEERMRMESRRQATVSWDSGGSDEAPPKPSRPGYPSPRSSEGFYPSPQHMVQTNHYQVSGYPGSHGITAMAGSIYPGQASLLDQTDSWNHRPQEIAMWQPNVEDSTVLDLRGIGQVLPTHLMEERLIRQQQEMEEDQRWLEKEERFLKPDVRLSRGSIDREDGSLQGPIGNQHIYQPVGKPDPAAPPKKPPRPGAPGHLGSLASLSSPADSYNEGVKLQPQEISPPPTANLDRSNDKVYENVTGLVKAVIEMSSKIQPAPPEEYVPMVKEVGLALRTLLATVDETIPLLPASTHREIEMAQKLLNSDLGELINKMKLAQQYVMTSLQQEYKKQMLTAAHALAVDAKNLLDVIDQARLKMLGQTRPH

[12] = system: Fibrinogen (Alexa647-labelled); assay: fibrinogen binders on compound microarrays, profiling panel, artefact control for SMM control-protein annotation, biochemical, small-molecule microarray, 635/667 nm fluorescence (AID 1131); conditions: fibrinogen-A647 binding fluorescence, higher = more signal;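 also: z-score merges 667 nm fluorescence with per-spot signal-to-noise over triplicate slides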
[13] = molecular target: Follistatin (Homo sapiens) (UniProt P19883); assay: follistatin binders on small-molecule microarrays, primary screen, biochemical, small-molecule microarray, 635/667 nm fluorescence (AID 1132); conditions: FST binding, 635 nm fluorescence, higher = more signal
Follistatin (Homo sapiens), sequence (P19883 whole entry, looked up): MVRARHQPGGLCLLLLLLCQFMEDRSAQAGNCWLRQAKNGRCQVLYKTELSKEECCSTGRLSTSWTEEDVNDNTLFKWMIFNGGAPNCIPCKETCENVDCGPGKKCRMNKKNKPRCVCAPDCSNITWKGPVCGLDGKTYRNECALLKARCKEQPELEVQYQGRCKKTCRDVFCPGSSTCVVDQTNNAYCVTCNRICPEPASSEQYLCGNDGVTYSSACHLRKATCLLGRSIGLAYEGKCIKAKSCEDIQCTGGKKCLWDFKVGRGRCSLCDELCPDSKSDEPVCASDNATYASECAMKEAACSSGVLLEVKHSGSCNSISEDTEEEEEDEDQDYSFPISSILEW

[14] = molecular target: Fibroblast growth factor 2 (Homo sapiens) (UniProt P09038); assay: FGF2 binders on small-molecule microarrays, primary screen, biochemical, small-molecule microarray, 635/667 nm fluorescence (AID 1133); conditions: small-molecule microarray binding, FGF2, fluorescence 635/667; higher = more signal
Fibroblast growth factor 2 (Homo sapiens), sequence (P09038 whole entry, looked up): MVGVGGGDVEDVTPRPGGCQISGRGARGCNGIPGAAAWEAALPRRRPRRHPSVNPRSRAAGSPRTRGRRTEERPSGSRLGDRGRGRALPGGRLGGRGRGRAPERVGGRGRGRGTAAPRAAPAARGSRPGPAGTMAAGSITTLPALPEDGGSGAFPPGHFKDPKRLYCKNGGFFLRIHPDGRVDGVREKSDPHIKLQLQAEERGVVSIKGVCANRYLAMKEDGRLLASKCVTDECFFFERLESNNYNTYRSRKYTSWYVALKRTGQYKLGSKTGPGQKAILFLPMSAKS

[15] = mitochondrial membrane potential change in A549 cells, profiling panel, cell-based, JC-1 fluorescence, basal, 24 h, 100 nL (AID 1138); conditions: higher = more signal;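 also: A549 lung adenocarcinoma cells under basal conditions with no added stimulus; test concentration not given here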
Lefty1 = Lefty1 binders on small-molecule microarrays, primary screen, biochemical, small-molecule microarray, 635/667 nm fluorescence (AID 1139); conditions: small-molecule microarray binding, fluorescence 635/667; higher = more signal
[16] = system: wheat germ agglutinin (Triticum aestivum), Alexa647-labelled; assay: wheat germ agglutinin binders on compound microarrays, profiling panel, artefact control for SMM control-protein annotation, biochemical, small-molecule microarray, 635/667 nm fluorescence (AID 1140); conditions: WGA-A647 binding, 635 nm fluorescence, higher = more signal;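 also: score merges 667 nm feature emission with signal to noise over triplicate slides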
[17] = molecular target: Luciferin 4-monooxygenase (Photinus pyralis) (UniProt P08659); assay: firefly luciferase enzyme inhibitors, primary screen, biochemical, luminescence, purified enzyme, 2006 set (AID 1141); conditions: SteadyGlo luminescence, 30 min, higher = more signal, called active from +8 up or from −8 down;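 also: cell-free assay with purified firefly luciferase at 100 ng per well in PBS; test concentration not given here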
Luciferin 4-monooxygenase (Photinus pyralis), sequence (P08659 whole entry, looked up): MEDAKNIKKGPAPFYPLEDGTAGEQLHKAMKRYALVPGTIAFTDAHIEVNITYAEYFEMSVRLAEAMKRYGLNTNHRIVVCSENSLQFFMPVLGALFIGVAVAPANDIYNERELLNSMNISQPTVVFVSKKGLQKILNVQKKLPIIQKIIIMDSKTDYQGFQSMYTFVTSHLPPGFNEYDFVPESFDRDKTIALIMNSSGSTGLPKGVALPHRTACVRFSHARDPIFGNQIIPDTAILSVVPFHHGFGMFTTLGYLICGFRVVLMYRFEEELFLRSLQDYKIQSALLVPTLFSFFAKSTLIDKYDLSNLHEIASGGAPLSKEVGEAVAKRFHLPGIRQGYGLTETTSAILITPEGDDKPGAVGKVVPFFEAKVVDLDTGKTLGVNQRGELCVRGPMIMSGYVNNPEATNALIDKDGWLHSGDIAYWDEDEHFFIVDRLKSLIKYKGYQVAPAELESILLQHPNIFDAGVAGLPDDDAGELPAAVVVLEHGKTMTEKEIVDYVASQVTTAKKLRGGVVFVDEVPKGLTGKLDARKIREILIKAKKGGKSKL

SMILES | composite z-score (Albumin (Bos taurus)) | composite Z-score [1] | composite z-score [2] | composite z-score [3] | composite z-score [4] | composite z-score [5] | composite z-score [6] | composite z-score (Sam68 (KHDRBS1)) | composite z-score [7] | composite z-score [8] | composite z-score [9] | composite z-score [10] | composite z-score [11] | composite z-score [12] | composite z-score [13] | composite z-score [14] | z-score [15] | composite z-score (Lefty1) | composite z-score [16] | z-score [17]
Cc1ccccc1C(O)C1C=CC2C(=O)N(c3ccccc3)C(=O)C2N1Nc1ccc(C(C)C)cc1 (stereo not given) | 0.868 | 0.403 (inactive) | 0.344 | -0.0983 | 0.304 | 2.1 | 0.68 | 1.15 | -0.219 | 1.15 | 0.0147 | 1.14 | 0.655 | 0.997 | 1.02 | -0.144 | -0.504 | 0.383 | 0.882 | -0.263 (inactive)
NC(=O)NCC#Cc1ccc2c(c1)[C@]1(C(=O)N2)[C@H](C(N)=O)[C@H]2C(=O)O[C@H](c3ccccc3)[C@H](c3ccccc3)N2[C@@H]1c1ccc(O)cc1 | -0.0636 | 1.42 (inactive) | 0.286 | 0.668 | 0.688 | 3.15 | 0.505 | 0.652 | -0.034 | -0.279 | -0.407 | -0.655 | -0.209 | 0.513 | 0.336 | 0.383 | -1.27 | -1.01 | 0.623 | -0.192 (inactive)
COC(=O)[C@]1(CCC(=O)OC(C)(C)C)N=C(c2ccc(OCCCO)cc2)O[C@@H]1c1ccccc1CN=[N+]=[N-] | -0.325 | -1.26 (inactive) | -0.0284 | 0.0059 | 0.675 | 1.72 | -0.46 | 0.866 | -1.04 | 0.779 | 0.0121 | 1.06 | 0.348 | 0.666 | 1.13 | 0.283 | -0.208 | -0.477 | 0.095 | -0.76 (inactive)
O=C(c1ccccc1)N1C(=O)[C@@]2(Cc3ccccc31)N=C(c1ccc(OCCCO)cc1)O[C@H]2c1ccccc1 | -0.85 | 0.718 (inactive) | 0.33 | 0.14 | 0.575 | 2.41 | 1.22 | 1.31 | 0.897 | 1.14 | 1.39 | 1.21 | 1.23 | 0.657 | 1.4 | 1.45 | -1.02 | 0.856 | 0.811 | -1.14 (inactive)
COC(=O)[C@@]1(Cc2ccc(F)cc2)[C@H]2c3cc(C(=O)N4CCCC4)n(Cc4ccc(S(C)(=O)=O)cc4)c3C[C@H]2CN1C(=O)c1ccccc1 | 1.08 | 1 (inactive) | 0.827 | 0.365 | 0.718 | 3.34 | 1.21 | 0.995 | -0.26 | 1.05 | 1.9 | 1.24 | 0.566 | 0.773 | 0.751 | 0.264 | 0.427 | -0.0071 | 0.616 | 1.18 (inactive)
CC1(C)[C@@H]2CC(C(O)C3C=CC4C(=O)N(c5ccccc5)C(=O)C4N3Nc3ccc([N+](=O)[O-])cc3)=C[C@H]1C2 (stereo not given in full) | 0.973 | 0.131 (inactive) | 0.101 | -0.106 | 0.425 | 2.8 | 0.0175 | 1.33 | 0.649 | 1.17 | 1.11 | 1.27 | 0.368 | 1.04 | 1.16 | 0.488 | -1.25 | 0.619 | 0.728 | 0.285 (inactive)
O=C1c2ccccc2[C@](Cc2ccccc2I)(C(=O)NCC(F)(F)F)[C@H](c2ccc(CO)cc2)N1Cc1ccccc1Cl | 0.83 | -0.228 (inactive) | 0.0445 | -0.0811 | 0.596 | 2.04 | 1.42 | 1.29 | -0.466 | 1.09 | -0.176 | 1.19 | 1.22 | 0.722 | 1.1 | 0.138 | 0.423 | 0.883 | 0.549 | 0.406 (inactive)
C=CCC(OC(C)=O)[C@@H]1[C@@H](N(Cc2ccc(-c3ccccc3)cc2)C(=O)Cc2ccc(OC)cc2)c2cc(OCCCO)ccc2N1C(=O)Cc1ccc2ccccc2c1 (stereo not given in full) | 0.0549 | 0.142 (inactive) | -0.0841 | -0.112 | 0.064 | 0.49 | -0.149 | -0.493 | -0.0169 | -1.7 | -0.142 | -0.442 | 0.151 | 0.389 | -0.0399 | -0.197 | 0.112 | 0.168 | 0.182 | -0.358 (inactive)
COC(=O)[C@@]1(Cc2ccc(F)cc2)[C@H]2c3cc(C(=O)N4CCCC4)n(CCCNc4ncc(C(F)(F)F)cc4Cl)c3C[C@H]2CN1C(=O)c1ccccc1 | 0.357 | -0.585 (inactive) | 0.69 | 0.362 | 0.728 | 2.01 | -0.252 | 0.541 | 0.197 | 0.625 | 2.47 | 1.08 | 0.604 | 0.817 | -0.0084 | -0.903 | 0.742 | -0.695 | 1.03 | 1.37 (inactive)
CCCCCN1CC=CC23O[C@@H]4C=CCCOC(=O)C4[C@H]2C(=O)N(CCCCCO)[C@@H]3C1=O (stereo not given in full) | 0.337 | 0.0269 (inactive) | -0.213 | -0.142 | 0.846 | 0.718 | 0.57 | -1.22 | -0.17 | -0.406 | 0.587 | 0.0287 | -0.383 | 0.302 | -1.03 | -0.347 | 1.4 | -0.582 | 0.796 | 0.0192 (inactive)
